Among the data in PubChem BioAssay (NCATS) are Potency values, retold here.

Structures are written as SMILES. A number with no mark means an inactive call. No rule for the calls is given here.
Potency is read from the fitted curve at half-maximal effect.

The test system of the assay is HIV-1 nucleocapsid protein NCp7 (binding to TG oligonucleotide). Nature of the assay: HIV Nucleocapsid (AID 346).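 Also: potency is for inhibitors that block NC binding and lower polarization.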 The following applies: HIV-1 NC / fluorescein-TGTGTGTG probe, fluorescence polarization. The gist of the method:
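10 nM TG4xF probe with 100 nM nucleocapsid protein in high-salt Hepes pH 7.5 (250mM NaCl) containing 1uM ZnCl2 and reducing agents. Compound inhibition of binding was read as fluorescein polarization after 1 hr at room temperature.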
Background: In fluorescence polarisation assays a small probe gives low polarisation when free and higher when bound to something large.
Regarding `O=C(Nc1cccc(F)c1)N1CC2(CCN(C(=O)c3cc(C(F)(F)F)cc(C(F)(F)F)c3)CC2)C1`, the Potency was over 4 µM.

`CN1CCN(c2ncncc2-c2ccc(C(=O)N(C)C)cc2)CC1`: the Potency is over 20 µM.

Consider `CC(=O)N1CCC[C@@]2(CCN(C(=O)Nc3cccc(C#N)c3)C2)C1`, for which the Potency was over 20 µM.

With `COc1ncc2ncc(=O)n(Cc3cccs3)c2n1`, the Potency was over 20 µM.

`COCCn1c(=O)c(-c2cc(F)cc(F)c2)nc2cnc(N3CCN(C)CC3)nc21`: the Potency was over 20 µM.

As for `CN1CCN(c2ncncc2-c2ccc(N(C)C)cc2)CC1`, the Potency was over 20 µM.

As for `COc1ccc(NC(=O)N2CC[C@@]3(CCCNC3)C2)cc1`, the Potency was over 20 µM.

For `Cc1cccc(CNc2cc(-c3cccc(C#N)c3)ncn2)c1`, the Potency is over 20 µM.

For the compound `CN(C)c1ccc(-c2nc(Nc3ccncc3)c3ccccc3n2)cc1`, the Potency is over 20 µM.

For the compound `COCCn1c(=O)c(-c2ccc(Cl)cc2)nc2cnc(Oc3cccc(Cl)c3)nc21`, the Potency was over 20 µM.

As to `COc1cccc(Nc2ncc3nc(-c4ccccc4)c(=O)n(C)c3n2)c1`, the Potency is over 20 µM.

With `CN(C)c1ncc2nc(-c3ccccc3)c(=O)n(Cc3ccc(F)cc3)c2n1`, the Potency was over 20 µM.

For the compound `COc1ccc(-c2nc3cnc(N4CCNCC4)nc3n(Cc3cccc(OC)c3)c2=O)cc1`, the Potency was over 20 µM.

In the case of `COCCn1c(=O)c(CCc2ccccc2)nc2cnc(Oc3ccccc3)nc21`, the Potency is over 20 µM.

Regarding `CNc1ncnc2ccc(-c3ccc4c(c3)OCO4)cc12`, the Potency was over 20 µM.

On to `COc1cccc(-c2cncnc2-n2ccnc2)c1`, for which the Potency was over 20 µM.

`COc1ccc(-c2nc3cnc(OC)nc3n(Cc3ccc(F)cc3)c2=O)cc1`: the Potency was over 20 µM.

For the compound `FC(F)(F)c1ccccc1-c1nccc(NCc2cccs2)n1`, the Potency was over 20 µM.

With `CN(C)Cc1ccccc1-c1cc(NCc2cccs2)ncn1`, the Potency is over 20 µM.

For the compound `COc1ncc2nc(-c3ccccc3)c(=O)n(Cc3cccs3)c2n1`, the Potency was over 20 µM.

On to `COC(=O)N1CCC2(CCN(C(=O)Nc3ccc(OC)cc3)CC2)CC1`, for which the Potency was over 20 µM.

Take `COc1ccccc1CNc1ncncc1-c1ccccc1CN(C)C`: the Potency is over 20 µM.

`O=C(c1ccncc1)N1CCC2(CCCN(c3ncccn3)C2)CC1`: the Potency was over 20 µM.

As for `N#CCCn1c(=O)c(-c2ccc(Cl)cc2)nc2cnc(Oc3cccc(Cl)c3)nc21`, the Potency is over 4 µM.

Turning to `Cc1nc2cnc(Oc3cccc(Cl)c3)nc2n(CCC#N)c1=O`, the Potency is over 20 µM.

For the compound `O=c1cnc2cnc(N3CCNCC3)nc2n1Cc1ccc(F)cc1`, the Potency was over 20 µM.

For the compound `N#CCCn1c(=O)c(-c2cc(F)cc(F)c2)nc2cnc(N3CCOCC3)nc21`, the Potency is over 20 µM.

Consider `N#CCCn1c(=O)cnc2cnc(Oc3cccc(Cl)c3)nc21`, for which the Potency is over 20 µM.

As to `COc1ccc(-c2nc3cnc(OC)nc3n(C[C@H]3CCCO3)c2=O)cc1`, the Potency is over 20 µM.

Turning to `COc1cccc(Cn2c(=O)c(-c3ccc(F)cc3)nc3cnc(N4CCOCC4)nc32)c1`, the Potency was over 20 µM.

For `COc1ccc(C(=O)N2CCC3(CCCN(c4ccccn4)C3)CC2)cc1`, the Potency is over 20 µM.

As for `COc1cccc(Nc2ncc3nc(-c4ccccc4)c(=O)n(Cc4cccs4)c3n2)c1`, the Potency was over 20 µM.

As to `Cn1c(=O)c(-c2ccc(Cl)cc2)nc2cnc(OCc3ccccc3)nc21`, the Potency is over 20 µM.

Take `CN(C)Cc1ccccc1-c1nccc(NCc2cccs2)n1`: the Potency was over 20 µM.

With `O=c1c(-c2cc(F)cc(F)c2)nc2cncnc2n1Cc1ccccc1Cl`, the Potency is over 20 µM.

On to `Cc1nc2cnc(Nc3ccccc3)nc2n(CCC#N)c1=O`, for which the Potency is over 20 µM.

As to `N#CCCn1c(=O)c(CCc2ccccc2)nc2cnc(OCc3ccccc3)nc21`, the Potency is over 20 µM.

On to `Cn1cccc1C(=O)N1CCC2(CC1)CN(Cc1ccc(C#N)cc1)C2`, for which the Potency is over 20 µM.

Turning to `CN(Cc1ccco1)c1ncnc2ccc(-c3cccc(C#N)c3)cc12`, the Potency was over 20 µM.

With `Cn1cc(-c2nc3cnc(Oc4ccccc4)nc3n(C3CC3)c2=O)c2ccccc21`, the Potency was over 20 µM.
